Assay results: the supplement of paper PMC6555819

Columns and labels:
Experiment in all cases: PBM binding z-score (relative to random genomic background probes); higher = stronger binding; sequences stand for … in GC…GCGATTGACAGCGTAGAATGAAGG
[1] = test system: FXR:RXRa (NR concentration 270 nM, RXRa partner concentration 90 nM)
How it was run: (§1)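 Binding z-scores were set against random background probes. The data came from custom Agilent 4×180K protein-binding microarrays carrying double-stranded probes with 34-nt variable regions, incubated 1 h with ligand-free nuclear receptor dimers. Partner-specific antibodies detected binding, and scanned fluorescence was regression-normalized.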

[2] = test system: LXRa:RXRa (NR concentration 270 nM, RXRa partner concentration 90 nM)
How it was run: as §1

[3] = test system: LXRa homodimer (NR concentration 270 nM)
How it was run: as §1

[4] = test system: LXRb:RXRa (NR concentration 270 nM, RXRa partner concentration 90 nM)
How it was run: as §1

[5] = test system: LXRb homodimer (NR concentration 270 nM)
How it was run: as §1

[6] = test system: PPARa:RXRa (NR concentration 270 nM, RXRa partner concentration 90 nM)
How it was run: as §1

[7] = test system: PPARg:RXRa (NR concentration 180 nM, RXRa partner concentration 90 nM)
How it was run: as §1

[8] = test system: PPARg:RXRa 270nM:90nM, anti-RXR (NR concentration 270 nM, RXRa partner concentration 90 nM)
How it was run: as §1

[9] = test system: PPARg:RXRa 30nM:10nM, anti-RXR (NR concentration 30 nM, RXRa partner concentration 10 nM)
How it was run: as §1

[10] = test system: PPARg:RXRa 90nM:30nM, anti-RXR (NR concentration 90 nM, RXRa partner concentration 30 nM)
How it was run: as §1

[11] = test system: PPARg:RXRa DBDmut IVT, anti-RXR (DBD mutation: RXRa K156A/R161A, NR concentration 270 nM, RXRa partner concentration 90 nM)
How it was run: as §1

[12] = test system: PPARg:RXRa IVT, anti-PPARg (NR concentration 270 nM, RXRa partner concentration 90 nM)
How it was run: as §1

[13] = test system: PPARg DBDmut:RXRa IVT, anti-PPARg (DBD mutation: PPARg1 K132A/R137A, NR concentration 270 nM, RXRa partner concentration 90 nM)
How it was run: as §1

[14] = test system: PPARg DBDmut IVT, anti-PPARg (DBD mutation: PPARg1 K132A/R137A, NR concentration 270 nM)
How it was run: as §1

[15] = test system: PPARg homodimer (NR concentration 180 nM)
How it was run: as §1

[16] = test system: PXR:RXRa (NR concentration 270 nM, RXRa partner concentration 90 nM)
How it was run: as §1

[17] = test system: PXR homodimer (NR concentration 270 nM)
How it was run: as §1

[18] = test system: RARa:RXR (NR concentration 270 nM, RXRa partner concentration 90 nM)
How it was run: as §1

[19] = test system: RARa homodimer (NR concentration 270 nM)
How it was run: as §1

[20] = test system: RARb:RXRa (NR concentration 270 nM, RXRa partner concentration 90 nM)
How it was run: as §1

Sequence | PBM binding z-score [1] | PBM binding z-score [2] | PBM binding z-score [3] | PBM binding z-score [4] | PBM binding z-score [5] | PBM binding z-score [6] | PBM binding z-score [7] | PBM binding z-score [8] | PBM binding z-score [9] | PBM binding z-score [10] | PBM binding z-score [11] | PBM binding z-score [12] | PBM binding z-score [13] | PBM binding z-score [14] | PBM binding z-score [15] | PBM binding z-score [16] | PBM binding z-score [17] | PBM binding z-score [18] | PBM binding z-score [19] | PBM binding z-score [20]
GCTTACGGGTCAAAGGTTATTGCATGAATAGAAT | 7.79 | 5.75 | 1.09 | 5.81 | 0.701 | 6.84 | 11.3 | 9.3 | 8.78 | 10.8 | 4.96 | 5.79 | 2.15 | 2.94 | 3.22 | 6.21 | 0.728 | 8.16 | 1 | 4.49
GAAACGAGGGCAAGTTGATAGCAGAGTTTGATGG | 1.07 | 0.537 | -0.42 | 0.157 | -0.895 | 2.38 | 1.76 | 1.76 | 0.251 | 1.2 | 5.01 | 4.04 | 0.483 | 0.387 | 0.633 | 0.91 | 1.01 | 0.741 | -0.324 | 2.48
ATCTCTAGGGAAAAGTTCAGTGAATCCCGAGGAT | -0.0297 | 0.401 | 0.405 | 0.302 | 0.328 | 2.67 | 4.59 | 5.66 | 3.84 | 5.64 | -0.096 | 1.64 | 0.313 | 0.383 | 0.686 | 1.42 | 0.706 | 0.616 | 0.196 | 1.77
CTTTACGGGTCACTGACAGGTTATAGCATTTGGA | 5.62 | 5.09 | 1.02 | 3.91 | 0.469 | 5.46 | 5.06 | 5.14 | 2.12 | 4.01 | 4.85 | 4.95 | 0.913 | 1.44 | 2.33 | 3.9 | 0.619 | 5.01 | 0.972 | 4.14
GGAACGAGGGAATTCGAGTTGATAGCATGGCGAT | -0.4 | -0.535 | -0.72 | -0.978 | -1.16 | -0.557 | 0.44 | -0.504 | -0.356 | -0.529 | -0.111 | -0.244 | -0.28 | 0.0147 | -0.611 | -0.165 | -0.439 | -0.36 | -0.411 | -0.688
TGATTGAGGTTATAAGATCAGGGAACGTTGCAAA | 1.58 | 1.48 | -0.174 | 1.21 | -0.195 | 2.46 | 0.965 | 1.78 | 0.689 | 1.56 | 0.431 | 1.59 | 0.391 | 0.349 | 0.564 | 0.896 | -0.0809 | 1.5 | 0.232 | 1.19
TCGAGTAGGATAGGGGCATTCAGAATGGCGTCGA | 0.0392 | -0.388 | -0.671 | 0.283 | -0.491 | 0.262 | 0.0969 | 0.573 | 0.884 | 0.812 | 0.794 | -0.24 | -0.499 | -1.34 | 0.0464 | -0.136 | -0.0675 | -0.134 | -0.862 | 0.225
